Mito fusion act: mitochondrial division inhibition or fusion activation | Potency, µM (highest dose often 46.1 µM), inactives show top-dose growth rescue (activation), usual class: activators | S. cerevisiae fusion-defective mutant growth rescue, CellTiterGlo 48 h | 320,000 compounds, 0.23% hits; also: % of control where 0% means no effect; nearly all actives have a fitted effect of over 45% in size
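Temperature-sensitive fusion-defective S. cerevisiae (e.g. fzo1-1, mgm1-5) were grown with compound in YPEG medium (3% ethanol, 3% glycerol) for 48 hours at 37C. Growth rescue was measured as viability by CellTiterGlo luminescence after 10 minutes at ambient.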
Integrin act MD: activators of alpha7 integrin expression for muscular dystrophy; alpha7betagal myoblasts, beta-gal FDG fluorescence, 48 h; Potency, µM (top dose mostly 38.3 µM), for the others: at the highest dose activation, actives largely listed as activators; 350,000 compounds, 0.064% hits; AID 624291;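 also: 100% = response of the positive control SU9516; nearly all actives have a fitted effect of over 60% in size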
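alpha7betagal+/- myoblasts (passage 13, 250/well) treated 48 h at 37C with compounds at 1:260 dilution of DMSO stock. Lysed, then beta-galactosidase activity read as FDG fluorescence (ex 480/em 540) after 30 min, with pre-read for autofluorescence.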
RORgamma inh: inhibitors of mouse ROR gamma transcriptional activity | P51450 | Drosophila S2 Gal4-RORgamma UAS-luciferase reporter, 20 h | Potency, µM (doses to about 53.6 µM), without a hit: top-dose activity change, negative = inhibition, actives largely listed as inhibitors | 310,000 compounds, 5.4% hits | AID 2551; also: % is scaled to controls: 0 for no effect and ±100 for the full control effect; nearly all actives have a fitted effect of over 60% in size
Target sequence (P51450 whole entry, looked up, the tested form may be a part): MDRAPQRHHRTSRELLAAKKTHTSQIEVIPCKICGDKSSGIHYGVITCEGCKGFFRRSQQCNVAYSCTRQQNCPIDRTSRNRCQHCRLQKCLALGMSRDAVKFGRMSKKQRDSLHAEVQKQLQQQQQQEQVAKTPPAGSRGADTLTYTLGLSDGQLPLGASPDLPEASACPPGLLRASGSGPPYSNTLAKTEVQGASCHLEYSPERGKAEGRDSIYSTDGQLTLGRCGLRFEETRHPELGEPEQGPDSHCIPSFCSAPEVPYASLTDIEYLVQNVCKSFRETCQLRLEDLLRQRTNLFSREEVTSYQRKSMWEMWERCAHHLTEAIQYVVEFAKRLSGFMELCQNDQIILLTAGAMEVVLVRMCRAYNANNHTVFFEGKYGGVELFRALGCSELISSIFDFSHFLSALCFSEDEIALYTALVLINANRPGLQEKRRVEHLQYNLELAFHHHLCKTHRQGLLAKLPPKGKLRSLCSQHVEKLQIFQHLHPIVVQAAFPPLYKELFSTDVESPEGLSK
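Stable Schneider cell line, Gal4 DNA-binding domain fused to ROR gamma, UAS-luciferase. Cmpd 1 hr RT → CuSO4 700 uM final → 20 hr RT → luciferase reagent 10 min → luminescence.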
Gal4-VP16 FLuc: Gal4-VP16 reporter inhibition counter-screen | 310,000 compounds, 3.5% hits | Drosophila S2 Gal4-VP16 UAS-luciferase, luminescence, 20 h | Potency, µM (highest dose often 53.6 µM), for inactives: at the top dose activity, negative = inhibition, most hits filed as inhibitors;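 also: Gal4-VP16 expression switched on by copper sulfate through the metallothionein promoter; % is scaled to controls: 0 for no effect and ±100 for the full control effect; nearly all actives have a fitted effect of over 50% in size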
Chronic BCR inh: chronic active BCR signaling inhibition | Potency, µM (titrated, usually from 46.1 µM), inactives show top-dose activity change, negative = inhibition, actives largely listed as inhibitors | 340,000 compounds, 0.05% hits | ABC-DLBCL IkBa-CBG/CBR reporter, luminescence ratio, 4 h; active = well fitted inhibition curve with a large enough effect in the signal ratio, with a control signal flat, not every such curve was filed as active; inconclusive = small, poorly fitted or top-dose-only effect, or effect the other way, or a change in a side signal; the % refers to the signal ratio;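 also: plate controls were basal doxycycline-induced cells for no effect and cells given 10 µM MG132 for full effect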
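Doxycycline induced both beetle luciferases in TMD8 lymphoma cells; IKK-driven degradation limits the IkappaBalpha-fused green signal, while red luminescence normalises for cell number and nonspecific effects. Compounds tested up to 46 uM, 4 hrs.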
uPA generation: cell surface uPA generation inhibition | cell surface uPA generation assay, qHTS | 330,000 compounds, 0.31% hits | Potency, µM (titrated, usually from 38.3 µM), inactives show at the highest dose activity change, negative = inhibition, actives largely listed as inhibitors; active = well fitted inhibition curve with a large enough effect; inconclusive = small, poorly fitted or top-dose-only effect; inactive = no such curve, though single readings can be large or run the other way; tested in mouse RAW 264.7 cells; also: % is scaled to controls: 0 for no effect and ±100 for the full control effect; nearly all actives have a fitted effect of over 55% in size
Numbers without * were called inactive; ? = inconclusive; nt = not tested or not shown; [ ] = remark or other dose. Shown are actives, neighbours in structure and some others; about 5.5% of the full set was active somewhere. Unless noted, calls follow the shape of the dose curve; as a rule, active = well fitted curve in the direction sought with a large enough effect; inconclusive = small, poorly fitted or top-dose-only effect, or another doubt; inactive = no such curve, though single readings can be large; an effect the other way counts as inactive or inconclusive. Potency is read from the fitted curve at half-maximal effect.

SMILES | Mito fusion act | Integrin act MD | RORgamma inh | Gal4-VP16 FLuc | Chronic BCR inh | uPA generation
Cc1ccc(/C=N\Nc2nc3ccc(Cl)cc3[nH]2)o1 | -8.2% | -13.6% | 6.31µM* | 12.6µM* | ? | -9.2%
C[C@H](CO)N1C[C@H](C)[C@@H](CN(C)S(=O)(=O)c2ccccc2)Oc2c(NC(=O)c3ccncc3)cccc2C1=O | nt | 0.0% | nt | nt | -0.7% | -2.7%
CC1=NN(C(N)=S)C(=O)C1N=Nc1c(Br)cc(Br)cc1Br (stereo not given) | -22.4% | 19.1% | 1.41µM* | 1.26µM* | 10.4% | 2.7%
O=C(/C=C/c1ccccc1)NCCO | nt | nt | 23.7% | -5.2% | nt | nt
CN1CCN(c2nc(-c3ccccc3)nc(-c3ccc(F)cc3)c2C#N)CC1 | -15.1% | 6.0% | -1.7% | -6.5% | ? | 0.5%
Cc1cccc(-c2n[nH]c(=S)n2Cc2ccccc2)c1 | ? | -1.6% | 0.794µM* | 0.562µM* | -10.7% | -2.1%
COc1cc(Nc2c3c(nc4ccccc24)CCCC3)cc(OC)c1OC | 22.8% | 19.9% | 11.2µM* | 9.3% | ? | -8.1%
O=C(COc1ccccc1)Nc1nc2ccccc2[nH]1 | 1.0% | -7.5% | ? | nt | ? | -4.8%
CCOc1ccc(/C=C/C(=O)Nc2cccc(C(C)=O)c2)cc1 | -2.0% | ? | 1.12µM* | 4.47µM* | -1.1% | -2.2%
O=C(NC1CCN(Cc2ccccc2)CC1)c1cn(-c2ccccc2)nc1-c1cccnc1 | 2.0% | 7.9% | nt | nt | ? | -4.4%
COc1ccccc1C(=O)NC(=O)COC(=O)c1cccc(OC(F)F)c1 | -15.4% | 1.9% | nt | nt | -11.9% | 13.4%
Cc1onc(-c2ccccc2)c1C(=O)O/N=C(\N)c1ccc([N+](=O)[O-])o1 | -3.3% | -65.7% | -0.7% | -22.7% | 7.8% | 4.47µM*
CC[C@H](C)[C@H](NC(=O)[C@H](CC(=O)O)NC(=O)[C@H](CC(N)=O)NC(=O)[C@@H](NC(=O)[C@H](CCCNC(=N)N)NC(=O)[C@@H](NC(=O)[C@@H](NC(=O)[C@@H](NC(=O)[C@@H](NC(=O)[C@H](CCCCN)NC(=O)[C@@H](NC(=O)[C@H](CC(C)C)NC(=O)[C@@H](NC(=O)[C@H](CCCCN)NC(=O)[C@@H](NC(=O)[C@H](CC(=O)O)NC(=O)[C@H](CC(=O)O)NC(=O)[C@H](CCC(N)=O)NC(=O)[C@@H](NC(=O)[C@H](CCCCN)NC(=O)[C@H](CCC(N)=O)NC(=O)[C@@H](NC(=O)[C@@H]1CCCN1C(=O)[C@@H](N)C(C)C)[C@@H](C)CC)C(C)C)[C@@H](C)O)[C@@H](C)O)[C@@H](C)CC)[C@@H](C)O)[C@@H](C)CC)C(C)C)[C@@H](C)O)[C@@H](C)CC)C(=O)N[C@@H](CO)C(=O)N[C@@H](Cc1cnc[nH]1)C(=O)N[C@H](C(=O)N[C@@H](CCC(N)=O)C(=O)N[C@@H](CO)C(=O)N[C@H](C(=O)N[C@@H](CO)C(=O)N[C@@H](CO)C(=O)N[C@@H](CCCCN)C(=O)N[C@@H](CCC(N)=O)C(=O)N[C@@H](CCCCN)C(=O)O)C(C)C)[C@@H](C)O | nt | nt | 8.8% | -3.9% | nt | nt
COCCCN1CN(Cc2ccccc2)CNC1=S | -8.7% | -43.1% | 11.2µM* | ? | 1.8% | -2.6%
O=c1oc2cc(O)ccc2cc1-c1nc(-c2ccc(Cl)c(Cl)c2)cs1 | nt | nt | nt | nt | -9.5% | nt
c1ccc(-c2csc3ncnc(N4CCN(Cc5ccc6c(c5)OCO6)CC4)c23)cc1 | -2.7% | ? | 8.7% | -1.7% | 1.4% | 9.9%
Cc1ccc(N2C(=O)C3C4C=CC(CNC(=S)Nc5ccc(F)cc5)(O4)C3C2=O)cc1 (stereo not given) | 1.3% | -9.0% | 4.47µM* | 3.98µM* | -11.2% | 1.9%
CCOc1cccc2cc(-c3nc4ccc(C(=O)O)cc4[nH]3)c(=O)oc12 | -4.4% | nt | nt | nt | ? | nt
Cc1[nH]c2ccc(-c3n[nH]c(=S)n3-c3ccccc3)cc2c1C | -4.8% | 0.0% | 7.94µM* | ? | ? | 4.0%
COc1cc2[nH]c(=S)n(Cc3ccccc3)c(=O)c2cc1OC | 2.2% | 0.0% | 3.16µM* | 5.01µM* | 2.6% | -11.2%
O=C(N/N=C\c1ccc2c(c1)OCO2)c1ccco1 | -1.7% | 20.5% | -43.6% | -25.0% | ? | ?
CC(=O)OCCNc1cc(SCc2ccco2)c2nonc2c1[N+](=O)[O-] | 18.8% | -13.1% | 11.2µM* | ? | ? | -9.2%
CC(=O)OC1CCC2(C)C3CCC4(C)C(CC5CCCCC54C(C)=O)C3CC(=O)[C@@]2(O)C1 (stereo not given in full) | nt | nt | -15.8% | 1.5% | nt | nt
CC(C)(C)C(=O)NC1CC(=O)N(c2ccc3c(c2)OCCO3)C1 (stereo not given) | nt | nt | nt | nt | 0.6% | nt
CC(=O)C1=C(C)OC(N)=C(C#N)C1c1ccncc1 (stereo not given) | -1.9% | -7.0% | ? | 17.8µM* | 5.1% | -14.4%
C=CCn1c(=S)[nH]c2ccc(Br)cc2c1=O | -6.2% | -12.4% | 2.82µM* | 3.16µM* | ? | -5.3%
O=C(CS(=O)(=O)c1ccc(F)cc1)Nc1nnc(-c2cccs2)o1 | -0.2% | 4.9% | nt | nt | -26.3% | -2.7%

Compound activity: PubChem, National Center for Advancing Translational Sciences (NCATS)
